Several values for one entry are separate records, joined by “and”; a condition that tells them apart may be missing. Identical values can stand only once. Results filed as inconclusive are left out. Activity calls are given as the source filed them. Calls come from the whole dose curve; as a rule, active = well fitted curve in the direction sought with a large enough effect; inconclusive = small, poorly fitted or top-dose-only effect, or another doubt; inactive = no such curve, though single readings can be large or run the other way.
biological target: Lysosomal acid glucosylceramidase (Homo sapiens) (UniProt P04062); experiment: qHTS Assay for Inhibitors and Activators of N370S glucocerebrosidase as a Potential Chaperone Treatment of Gaucher Disease: Primary Screen Confirmation; conditions: N370S glucocerebrosidase enzyme activity, fluorogenic substrate; series mostly up to 54 µM;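 for Potency: enzyme source is Gaucher patient spleen homogenate not purified recombinant protein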
Sequence (P04062 whole entry N409S): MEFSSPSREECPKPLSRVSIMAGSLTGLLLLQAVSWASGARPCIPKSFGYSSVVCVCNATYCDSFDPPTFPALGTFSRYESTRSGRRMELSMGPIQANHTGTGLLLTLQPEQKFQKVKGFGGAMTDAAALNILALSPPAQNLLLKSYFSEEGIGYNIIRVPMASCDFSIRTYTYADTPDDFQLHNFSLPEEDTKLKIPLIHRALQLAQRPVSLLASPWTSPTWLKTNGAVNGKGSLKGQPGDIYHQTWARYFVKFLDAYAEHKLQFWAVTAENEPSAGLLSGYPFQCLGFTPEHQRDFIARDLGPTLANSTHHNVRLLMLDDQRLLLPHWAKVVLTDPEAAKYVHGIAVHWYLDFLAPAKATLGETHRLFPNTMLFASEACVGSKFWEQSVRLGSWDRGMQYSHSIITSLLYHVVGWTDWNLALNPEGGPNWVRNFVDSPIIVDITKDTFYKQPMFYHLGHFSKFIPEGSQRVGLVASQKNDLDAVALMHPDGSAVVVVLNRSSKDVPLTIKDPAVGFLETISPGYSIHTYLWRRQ
Method in brief: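 Patient-spleen homogenate carrying N370S GC (27 ug) in pH 5.0 citrate buffer with 0.01% Tween-20, 1 mM 4-methylumbelliferyl-beta-glucoside, 40 min at 37C; fluorescence 365/440 nm after NaOH/glycine stop; AC50 from Hill fits.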
Potency is the fitted concentration of half-maximal effect.

Question: `Cc1ccc(S(=O)(=O)N2CCC(c3nc(-c4cccs4)nc4ccccc34)CC2)cc1` was tested. Which Potency did it give?
Answer: inactive

Question: For `NS(=O)(=O)c1ccc(S(=O)(=O)N2CCN(c3nc(-c4cccs4)nc4ccccc34)CC2)cc1`, which Potency is on record?
Answer: 3.26 µM (active)

Question: With `Cc1ccc(S(=O)(=O)N2CCN(c3nc(-c4ccc(F)cc4)nc4cc(Cl)ccc34)CC2)cc1` as the compound, how does the Potency read?
Answer: inactive

Question: How did the Potency turn out when `Cc1cc(C)cc(N(CC(=O)Nc2ccc(C)cc2Cl)S(=O)(=O)c2c(C)[nH]c(=O)[nH]c2=O)c1` was run?
Answer: 1.63 µM (active)

Question: With `CC(=O)Nc1ccc(NC(=O)COc2ccccc2C(=O)Nc2cccc(Cl)c2Cl)cc1` as the compound, how does the Potency read?
Answer: inactive

Question: Which Potency does the source give for `Cc1ccc(S(=O)(=O)N2CCN(c3nc(C#N)nc4ccccc34)CC2)cc1` here?
Answer: inactive

Question: `CCN1CCN(c2nc3c(C)cccn3c(=O)c2/C=C(\C#N)C(=O)NCCOC)CC1` was tested. Which Potency did it give?
Answer: inactive

Question: With `O=S(=O)(c1nccs1)N1CCN(c2nc(-c3cccs3)nc3ccccc23)CC1` as the compound, how does the Potency read?
Answer: 7.3 µM (active)

Question: `CNCCN(C)c1nc(-c2cccs2)nc2ccccc12` was tested. Which Potency did it give?
Answer: inactive

Question: For `O=S(=O)(c1ccc(F)cc1)N1CCN(c2nc(-c3cccs3)nc3cc(Cl)ccc23)CC1`, which Potency is on record?
Answer: inactive

Question: Which Potency does the source give for `O=S(=O)(c1ccccc1C(F)(F)F)N1CCN(c2nc(-c3cccs3)nc3ccccc23)CC1` here?
Answer: 0.41 µM (active)

Question: For `O=S(=O)(c1cnc2ccccc2c1)N1CCN(c2nc(-c3cccs3)nc3ccccc23)CC1`, which Potency is on record?
Answer: 0.897 µM (active)

Question: `CCCCN(CCCNC(=S)NCCCc1cnc[nH]1)c1ccc(Br)cn1` was tested. Which Potency did it give?
Answer: 8.18 µM (active)

Question: With `CCCCNC(=O)c1cc2c(=O)n3cccc(C)c3nc2s1` as the compound, how does the Potency read?
Answer: inactive

Question: Which Potency does the source give for `COc1ccc(Nc2nc(-c3cccs3)nc3ccccc23)cc1` here?
Answer: 2.25 µM (active)

Question: `O=S(=O)(c1ccc(Cl)cc1)N1CCN(c2nc(-c3cccs3)nc3ccccc23)CC1` was tested. Which Potency did it give?
Answer: 1.46 µM (active) and 1.13 µM (active) and 1.63 µM (active)

Question: With `O=C(NCCN1CCOCC1)c1ccc(/C=C2\Sc3ccccc3N(Cc3ccccc3F)C2=O)cc1` as the compound, how does the Potency read?
Answer: 7.3 µM (active)

Question: With `COc1ccc(S(=O)(=O)N2CCN(c3nc(-c4cccs4)nc4ccccc34)CC2)cc1` as the compound, how does the Potency read?
Answer: 0.819 µM (active)

Question: With `O=S(=O)(c1ccc2ncsc2c1)N1CCN(c2nc(-c3cccs3)nc3ccccc23)CC1` as the compound, how does the Potency read?
Answer: 0.366 µM (active)

Question: Which Potency does the source give for `O=S(=O)(c1ccc2c(c1)CCCC2)N1CCN(c2nc(-c3cccs3)nc3ccccc23)CC1` here?
Answer: 0.713 µM (active)

Question: With `CC(=O)c1cccc(S(=O)(=O)N2CCN(c3nc(-c4cccs4)nc4ccccc34)CC2)c1` as the compound, how does the Potency read?
Answer: 2.25 µM (active)

Question: With `O=[N+]([O-])c1ccccc1S(=O)(=O)N1CCN(c2nc(-c3ccccc3)nc3ccccc23)CC1` as the compound, how does the Potency read?
Answer: 5.69 µM (active)

Question: `Cc1cc2[nH]c(=O)c(=O)[nH]c2cc1S(=O)(=O)N1CCN(c2cccc(C)c2C)CC1` was tested. Which Potency did it give?
Answer: 4.11 µM (active)

Question: How did the Potency turn out when `CN(CCN(C)c1nc(-c2cccs2)nc2ccccc12)C(=O)OC(C)(C)C` was run?
Answer: 5.8 µM (active)

Question: With `O=S(=O)(c1cccc(Br)c1)N1CCN(c2nc(-c3cccs3)nc3ccccc23)CC1` as the compound, how does the Potency read?
Answer: 2.53 µM (active)

Question: `Cc1ccc(S(=O)(=O)N2CCN(c3nc(-c4cccs4)nc4cccnc34)CC2)cc1` was tested. Which Potency did it give?
Answer: 2.53 µM (active)

Question: How did the Potency turn out when `O=S(=O)(c1cccc(Cl)c1)N1CCN(c2nc(-c3cccs3)nc3ccccc23)CC1` was run?
Answer: 1.6 µM (active) and 1.79 µM (active)

Question: For `Cc1ccc(CC(=O)Nc2cccc(C)n2)cc1`, which Potency is on record?
Answer: inactive

Question: How did the Potency turn out when `O=S(=O)(c1ccc2c(c1)OCCO2)N1CCN(c2nc(-c3ccccc3)nc3ccccc23)CC1` was run?
Answer: 3.2 µM (active)
